Values joined by “and” are separate entries in the source; they are usually repeats but may differ in a detail not shown here. Identical values can stand only once. The panel holds about 83,000 compounds, 20% with a hit somewhere; the sample as a whole holds those more often.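 Cells were grown in 96-well plates and exposed to the test compound at a single concentration for 48 hours; results are reported as percent growth, with values below 10 considered active.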 Active and inactive are the calls of the source.

One assay concerns A498 renal. Description: NCI-60 one-dose screen, 48 h (100 = growth as untreated, 0 = no growth, -100 = all killed). To be noted: 10 µM. The protocol: Growth inhibition of the A498 human tumor cell line is measured as a screen for anti-cancer activity. Cells are grown in 96 well plates and exposed to the test compound for 48 hours. Compounds are tested at a single concentration, which is 10^-5 M for most compounds. The reported endpoint is percent growth (GI% or GIPRCNT), where numbers from 0 - 100% represent growth inhibition, and numbers from -100% - 0 represent cell death. For example, a value of 40 represents 60% growth inhibition. A value of 0 means no net growth occurred over the course of the experiment. A value of -40 indicates 40% of cells at the beginning of the experiment died by the end of the experiment. A value of -100 means all cells are dead at the end of the experiment.
NCI-60 Human Tumor Cell Lines Screen was performed using the standard one-dose NCI protocol, which is described in more detail at https://dtp.cancer.gov/discovery_development/nci-60/default.htm.
Compounds with GIPRCNT values below 10 were considered active. Activity score was based on GIPRCNT using the following formula: […]
Score is 0 for GIPRCNT values of 100 or above, 50 for GIPRCNT values of 0, and 100 for GIPRCNT values of -100.
Regarding `CC(C)(C)c1cc(NC(=O)Cc2ccc(-c3cnc4cc(-c5cnn(CCN6CCOCC6)c5)ccc4n3)cc2)no1`, the growth is -26.9% (active).

`CCc1ccccc1-n1c(N)c(C#N)c(-c2ccc(OC)c(OC)c2)c(C#N)c1=O`: the growth was 120% (inactive).

As for `CC#C[C@]1(O)CC[C@H]2[C@@H]3CCC4=CC(=O)CCC4=C3[C@@H](c3ccc4c(c3)OCO4)C[C@@]21C`, the growth is 63% (inactive).

The same assay, now with this note: 10 µM unless noted.
Turning to `COC(=O)[C@H]1CCCN1C(=O)C1CCCN1C(=O)[C@@H](Cc1ccccc1)NC(=S)Nc1cc(C(F)(F)F)cc(C(F)(F)F)c1` (stereo not given in full), the growth is 96.6% (inactive) and 81.4% (inactive).

Turning to `CCOc1ccc2cc(-c3nn(CC4CCNCC4)c4ncnc(N)c34)ccc2c1`, the growth is 73% (inactive) and 37% (inactive).

Regarding `O=[N+]([O-])c1ccc(N/N=C\c2cc(Br)ccc2O)nc1`, the growth is 69.5% (inactive).

As for `O=[N+]([O-])c1ccc(-n2[nH]nnc2=S)cc1`, the growth was 95.1% (inactive).

With `CC(C)Oc1ccc2cc(-c3nn(CC4CCNCC4)c4ncnc(N)c34)ccc2c1`, the growth is 75% (inactive) and 16.7% (inactive).

Take `S=C1SCN(Cc2ccccc2)CN1Cc1ccccc1`: the growth was 74.4% (inactive).

On to `Cc1cccc(/C=C\C(=O)c2ccccc2)c1`, for which the growth was 95.2% (inactive) and 68.2% (inactive).

In the case of `CC(=O)Oc1cc(C(=O)O)cc(OC(C)=O)c1OC(C)=O`, the growth is 73.8% (inactive).

For `OC(COc1cccc2ccccc12)CN1CCN(c2ccc(Cl)cc2)CC1` (stereo not given), the growth is 92.3% (inactive) and 77% (inactive).

On to `CCNC(=O)Nc1ccc(-c2nc3c(c(N4CCOC[C@@H]4C)n2)CCN(C2COC2)C3)cc1`, for which the growth is -24.1% (active) and -36.2% (active).

For `NC(=O)c1ccccc1OCC(O)CO` (stereo not given), the growth is 94.6% (inactive).

`C/C(=N\NC(=O)c1ccncc1)c1ccccc1O`: the growth is 68.9% (inactive).

Turning to `COc1ccc2ccccc2c1/C=N/N1CCCCC1`, the growth was 89% (inactive).

With `O=C(N/N=C/c1ccc2c(c1)OCO2)c1ccncc1`, the growth was 98% (inactive) and 94% (inactive).

`Oc1c(CN2CCCCC2)ccc2cccnc12`: the growth was 61.4% (inactive) and 62.9% (inactive).

Turning to `Cc1cc(=O)[nH]c(O)c1C#N`, the growth was 114% (inactive) and 111% (inactive).

On to `Nc1nc(SC/C=C/CCl)c2[nH]cnc2n1`, for which the growth is 83.6% (inactive) and 91.6% (inactive).

On to `Cn1c(=O)c2[nH]c(CCCCCCCCc3nc4ccccc4[nH]3)nc2n(C)c1=O`, for which the growth is 55.7% (inactive) and 78.8% (inactive).

`c1ccc(NCc2ccc3c(c2)OCO3)cc1`: the growth is 101% (inactive) and 86.9% (inactive).

For the compound `O=C(Nc1ccc(Br)cc1)c1cc(Br)ccc1O`, the growth was -12.7% (active) and -34.6% (active).

Consider `COc1cc2c(c(OC)c1OC)-c1ccc(OC)c(=O)cc1[C@@H](NC(C)=O)CC2`, for which the growth is -0.067% (active) and 15.5% (inactive).

For `O=C(O)C1C2C=CC(C2)C1C(=O)O` (stereo not given), the growth is 96.8% (inactive) and 64.8% (inactive) and 99.2% (inactive).

Regarding `CCOC(=O)C(CNc1ccccc1)C(=O)OCC`, the growth was 98.5% (inactive).

Regarding `CN(C)CCC(=O)c1ccc(Cl)cc1`, the growth is 121% (inactive) and 114% (inactive).

`COc1ccc2c(=O)cc(-c3ccccc3)[nH]c2c1`: the growth is 50.7% (inactive).

With `N#C/C(=C1C=C/C(=N/O)C(Br)=C/1)c1ccccc1`, the growth is 63.7% (inactive).

With `Cc1ccc(-c2noc(CC(=O)c3ccc([N+](=O)[O-])cc3)n2)cc1`, the growth is 86.7% (inactive).

On to `O=C(CCc1ccc(O)cc1)N/N=C/c1cc(Br)ccc1O`, for which the growth was 78.5% (inactive).

`CCN(CC)C(=S)SSC(=S)N(CC)CC`: the growth was 83.7% (inactive) and 111% (inactive).

Turning to `Cc1cc(O)c(C(C)C)cc1S(=O)(=O)O` (tested in a mixture with another compound), the growth was 103% (inactive) and -18.3% (active) and 112% (inactive).

Regarding `COc1ccccc1NC(=O)OCC#CCOC(=O)Nc1ccccc1OC`, the growth is 87.5% (inactive) and 92.8% (inactive).

With `COc1cc(-c2nccc3cc4c(cc23)OCO4)cc(OC)c1OC`, the growth is 41.3% (inactive) and 20.1% (inactive).

Regarding `COC(=O)c1nc(N)nc(C(=O)OC)c1C(=O)c1ccc(OC)cc1`, the growth was 133% (inactive) and 141% (inactive).

Regarding `CCN(CC)CCC(CNc1ccnc2cc(Cl)ccc12)c1ccc(OC)cc1` (stereo not given), the growth is 38.2% (inactive) and 28.7% (inactive).

The assay is the same for the next values; noted with them: 30 µM.
Consider `CC(C)(C)c1cc(NC(=O)Cc2ccc(-c3cnc4cc(-c5cnn(CCN6CCOCC6)c5)ccc4n3)cc2)no1`, for which the growth is -14.9% (active).

Still in this assay, the particulars now being: 100 µM.
`CCc1ccccc1-n1c(N)c(C#N)c(-c2ccc(OC)c(OC)c2)c(C#N)c1=O`: the growth is 42.6% (inactive).

For `CC#C[C@]1(O)CC[C@H]2[C@@H]3CCC4=CC(=O)CCC4=C3[C@@H](c3ccc4c(c3)OCO4)C[C@@]21C`, the growth is -59.7% (active).

The values above are taken from PubChem BioAssay (NCI).
